The campaign covered roughly 5,500 compounds. About 2,000 (36%) were called active. Inconclusive results (about 18%) are left out. Cut-off read from the data, not from the text of the source: active = normalized growth mostly below about 0.91 (no sharp cut-off); inconclusive = no clear call, values can overlap the other calls; inactive = mostly above about 0.92. This is one part of the list.
Assay: chemical genetic growth profiling, strain panel (AID 1159580);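 note: tested at 20 µM; growth read once vehicle control cultures reached saturation at 30 °C; 1 = growth at the plate median or of vehicle wells; lower values mean less growth of the strain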
Conditions: growth OD

Measured: normalized growth

CC(=O)Oc1ccc(Cl)c2cccnc12
active: S. cerevisiae deletion strains, locus YJL187C, strain SWE1, active compounds read low 0.0588 | S. cerevisiae deletion strains, locus YJR043C, strain POL32, active compounds read low 0.0605 | S. cerevisiae deletion strains, locus YJR075W, strain HOC1, active compounds read low 0.0612 | S. cerevisiae deletion strains, locus YKL009W, strain mrt4, active compounds read low 0.0837 | S. cerevisiae deletion strains, locus YKL068W, active compounds read low 0.061 | S. cerevisiae deletion strains, locus YKL085W, strain MDH1 (second series), active compounds read low 0.0554 | S. cerevisiae deletion strains, locus YKL085W, strain MDH1, active compounds read low 0.0554 | S. cerevisiae deletion strains, locus YKL160W, strain elf1, active compounds read low 0.058 | S. cerevisiae deletion strains, locus YKL190W, strain CNB1, active compounds read low 0.0452 | S. cerevisiae deletion strains, locus YKR001C, strain vps1, active compounds read low 0.0643 | S. cerevisiae deletion strains, locus YKR026C, strain gcn3, active compounds read low 0.0619 | S. cerevisiae deletion strains, locus YKR091W, strain srl3, active compounds read low 0.0618 | S. cerevisiae deletion strains, locus YLL001W, strain dnm1, active compounds read low 0.0631 | S. cerevisiae deletion strains, locus YLL026W, active compounds read low 0.0596 | S. cerevisiae deletion strains, locus YLL041C, strain sdh2, active compounds read low 0.0561 | S. cerevisiae deletion strains, locus YLR027C, strain aat2, active compounds read low 0.0554 | S. cerevisiae deletion strains, locus YLR039C, strain RIC1, active compounds read low 0.0795 | S. cerevisiae deletion strains, locus YLR058C, strain SHM2, active compounds read low 0.0497 | S. cerevisiae deletion strains, locus YLR102C, strain apc9, active compounds read low 0.0628 | S. cerevisiae deletion strains, locus YLR221C, strain rsa3, active compounds read low 0.061 | S. cerevisiae deletion strains, locus YLR258W, strain gsy2, active compounds read low 0.0582 | S. cerevisiae deletion strains, locus YLR262C, strain YPT6 (second series), active compounds read low 0.0745 | S. cerevisiae deletion strains, locus YLR262C, strain YPT6, active compounds read low 0.0956 | S. cerevisiae deletion strains, locus YLR268W, strain sec22, active compounds read low 0.0707 | S. cerevisiae deletion strains, locus YLR320W, strain mms22, active compounds read low 0.074 | S. cerevisiae deletion strains, locus YLR330W, strain CHS5, active compounds read low 0.0507 | S. cerevisiae deletion strains, locus YLR342W, strain FKS1 (second series), active compounds read low 0.0702 | S. cerevisiae deletion strains, locus YLR342W, strain FKS1, active compounds read low 0.0632 | S. cerevisiae deletion strains, locus YLR357W, strain rsc2, active compounds read low 0.13 | S. cerevisiae deletion strains, locus YLR370C, strain arc18, active compounds read low 0.0627 | S. cerevisiae deletion strains, locus YLR371W, strain rom2, active compounds read low 0.0668 | S. cerevisiae deletion strains, locus YLR384C, strain iki3, active compounds read low 0.0595 | S. cerevisiae deletion strains, locus YLR418C, strain cdc73, active compounds read low 0.101 | S. cerevisiae deletion strains, locus YML016C, strain PPZ1, active compounds read low 0.0485 | S. cerevisiae deletion strains, locus YML032C, strain rad52, active compounds read low 0.0749 | S. cerevisiae deletion strains, locus YML120C, strain ndi1, active compounds read low 0.0578 | S. cerevisiae deletion strains, locus YML124C, strain tub3, active compounds read low 0.0617 | S. cerevisiae deletion strains, locus YMR058W, strain fet3, active compounds read low 0.0625 | S. cerevisiae deletion strains, locus YMR078C, strain ctf18, active compounds read low 0.0737 | S. cerevisiae deletion strains, locus YMR125W, strain sto1, active compounds read low 0.081 | S. cerevisiae deletion strains, locus YMR129W, active compounds read low 0.0589 | S. cerevisiae deletion strains, locus YMR205C, strain PFK2, active compounds read low 0.0841 | S. cerevisiae deletion strains, locus YMR223W, strain ubp8, active compounds read low 0.069 | S. cerevisiae deletion strains, locus YMR231W, strain pep5, active compounds read low 0.0641 | S. cerevisiae deletion strains, locus YMR307W, strain GAS1, active compounds read low 0.122 | S. cerevisiae deletion strains, locus YNL067W, strain RPL9B, active compounds read low 0.0485 | S. cerevisiae deletion strains, locus YNL071W, strain lat1, active compounds read low 0.0618 | S. cerevisiae deletion strains, locus YNL153C, strain GIM3, active compounds read low 0.048 | S. cerevisiae deletion strains, locus YNL209W, strain ssb2, active compounds read low 0.0585 | S. cerevisiae deletion strains, locus YNL233W, strain BNI4, active compounds read low 0.0581 | S. cerevisiae deletion strains, locus YNL248C, strain rpa49, active compounds read low 0.0904 | S. cerevisiae deletion strains, locus YNL250W, strain rad50, active compounds read low 0.127 | S. cerevisiae deletion strains, locus YNL271C, strain bni1, active compounds read low 0.0631 | S. cerevisiae deletion strains, locus YNL298W, strain CLA4, active compounds read low 0.0622 | S. cerevisiae deletion strains, locus YNL307C, strain MCK1, active compounds read low 0.0688 | S. cerevisiae deletion strains, locus YNL322C, strain KRE1 (second series), active compounds read low 0.0653 | S. cerevisiae deletion strains, locus YNR049C, strain mso1, active compounds read low 0.06 | S. cerevisiae deletion strains, locus YNR052C, strain pop2, active compounds read low 0.0622 | S. cerevisiae deletion strains, locus YOL147C, strain pex11, active compounds read low 0.0595 | S. cerevisiae deletion strains, locus YOR001W, strain rrp6, active compounds read low 0.0713 | S. cerevisiae deletion strains, locus YOR061W, strain CKA2, active compounds read low 0.0492 | S. cerevisiae deletion strains, locus YOR069W, strain VPS5, active compounds read low 0.0514 | S. cerevisiae deletion strains, locus YOR070C, strain gyp1, active compounds read low 0.0596 | S. cerevisiae deletion strains, locus YOR080W, strain dia2, active compounds read low 0.064 | S. cerevisiae deletion strains, locus YOR083W, strain WHI5, active compounds read low 0.0594 | S. cerevisiae deletion strains, locus YOR106W, strain vam3, active compounds read low 0.0646 | S. cerevisiae deletion strains, locus YOR136W, strain idh2, active compounds read low 0.0755 | S. cerevisiae deletion strains, locus YOR144C, strain elg1, active compounds read low 0.0602 | S. cerevisiae deletion strains, locus YOR184W, strain ser1, active compounds read low 0.0785 | S. cerevisiae deletion strains, locus YOR265W, strain rbl2, active compounds read low 0.0601 | S. cerevisiae deletion strains, locus YOR270C, strain vph1, active compounds read low 0.104 | S. cerevisiae deletion strains, locus YOR290C, strain snf2, active compounds read low 0.0601 | S. cerevisiae deletion strains, locus YOR316C, strain cot1, active compounds read low 0.0595 | S. cerevisiae deletion strains, locus YPL051W, strain arl3, active compounds read low 0.0618 | S. cerevisiae deletion strains, locus YPL055C, strain LGE1, active compounds read low 0.0661 | S. cerevisiae deletion strains, locus YPL078C, strain atp4, active compounds read low 0.0648 | S. cerevisiae deletion strains, locus YPL106C, strain sse1, active compounds read low 0.0984 | S. cerevisiae deletion strains, locus YPL240C, strain hsp82, active compounds read low 0.0604 | S. cerevisiae deletion strains, locus YPL241C, strain CIN2, active compounds read low 0.0494 | S. cerevisiae deletion strains, locus YPR119W, strain clb2, active compounds read low 0.0672 | S. cerevisiae deletion strains, locus YPR141C, strain kar3, active compounds read low 0.0666 | S. cerevisiae deletion strains, locus YPR163C, strain tif3, active compounds read low 0.0706 | S. cerevisiae deletion strains, locus YPR167C, strain met16, active compounds read low 0.0624 | S. cerevisiae deletion strains, strain wtn01, active compounds read low 0.0713 | S. cerevisiae strains, strain wild type, active compounds read low 0.0465
inactive: S. cerevisiae deletion strains, locus YOL012C, strain htz1 0.23

Reference: PubChem BioAssay AID1159580 (chemical genetic matrix, 2015)
